# TAR Tat displ = TAR RNA-Tat peptide displacers, HIV-1, primary screen, biochemical, FRET, FAM/TAMRA-labeled Tat; HIV-1 TAR RNA, Tat peptide displacement FRET; active compounds read high; z-score (no concentration beside the values); 100,000 tested, 0.6% active; active means z-score of 3 or more in at least 2 runs
# CDC25B-CDK2 inh = primary biochemical HTRF screen for blockers of M-phase inducer phosphatase 2 binding to CDK2/cyclin A; 94,000 tested, 0.72% active; z-score (test concentration not listed); HTRF CDC25B-CDK2/CyclinA binding, anti-His/anti-Flag; active compounds read high; AID 1259370, 2018; in the data active means z-score above about 3.2
# * hit, by the source's call; . = no result shown. In the library only some 0.9% were active in any assay of this set; here they are far more common.
SMILES,TAR Tat displ,CDC25B-CDK2 inh
O=C(O)c1ccccc1Nc1cccc2c1C(=O)c1cccc(Nc3ccccc3C(=O)O)c1C2=O,19.1*,.
CCCOc1ccc(C2C3=C(CC(C)(C)CC3=O)NC3=C2C(=O)CC(C)(C)C3)cc1,0.94,16.1*
COC(=O)c1cc(-c2ccccc2)c2c(=O)[nH]c(=O)n(C)c2n1,-1.03,-5.11
CCOc1ccc(C2CC(=O)N3CN(C(C)c4ccccc4)CSC3=C2C#N)cc1 (stereo not given),3.19,5.27*
COc1ccccc1-n1cnc2cc(Nc3nnc(C)c4ccccc34)ccc21,2.1,-3.07
CC1CC(C)CN(c2cc(NCCO)c3c4c(onc24)-c2ccccc2C3=O)C1 (stereo not given),1.17,-3.24
O=C(CSc1nnnn1-c1ccccc1)Nc1ncc2c(n1)CC(c1ccco1)CC2=O (stereo not given),-4.73,15.3*
O=C(/C=C/c1cccs1)NC(=S)Nc1ccccc1,.,8.26*
COc1ccc2c3c([nH]c2c1)C(C)(C(=O)O)NCC3 (stereo not given),-8.23,5.11
CN1C(C(=O)NCc2ccc(F)cc2)=CC(c2ccc(F)cc2)=NS1(=O)=O,1.47,-2.65
O=C(/C=C/c1cccs1)NC(=S)NCc1ccccc1,.,-2.05
N#CC1=C2SCN(C3CCCCC3)CN2C(=O)CC1c1ccc(F)cc1 (stereo not given),1.45,0.26
COc1cccc(N2CCN(C(=O)c3cccn4c(=O)c5sccc5nc34)CC2)c1,.,-1.07
Oc1cc(O)c2c(c1)O[C@H](c1ccc(O)c(O)c1)[C@@H](O)C2,11.4,-0.87
CCOC(=O)c1c(C)oc2c1c(CN1CCCC(C(=O)OCC)C1)c(O)c1ccccc12 (stereo not given),.,-0.68
Nc1ccccc1SC/C=C/CSc1ccccc1N,.,14.9*
Cc1nc(N)sc1-c1csc(Nc2ccccn2)n1,.,18.2*
CCc1ccc(C2CC(=O)N3CN(C4CCCCC4)CSC3=C2C#N)cc1 (stereo not given),-1.18,3.9*
Cc1ccc2c(c1)NC(c1ccc(C)o1)=NC(c1cccs1)=N2,-0.28,-2.5
Cc1nn2c(=O)cc(COc3ccc(Cl)c(C)c3)nc2s1,0.22,-1.25
CCOC(=O)c1nn(-c2ccccc2)c(=O)c2c(N)scc12,-4.87,19.2*
CCCCNC(=O)c1c(C)oc2ncnc(N3CCCCC3)c12,0.38,.
Cc1cc(C)c2oc(C(=O)NCC(c3ccc(C)o3)N3CCN(C)CC3)cc(=O)c2c1 (stereo not given),-2.74,-0.42
CCCc1nnc(NC(=O)c2cc(=O)c3ccc(C)cc3o2)s1,-0.35,-1.77
CC1CCCN(c2cc(NCCO)c3c4c(onc24)-c2ccccc2C3=O)C1 (stereo not given),2.67,-0.36
SMILES,TAR Tat displ,CDC25B-CDK2 inh
N#CC1=C2SCN(Cc3ccco3)CN2C(=O)CC1c1ccc(OCc2ccccc2)cc1 (stereo not given),0.22,-1.75
O=C(NCCN1CCc2ccccc2C1)Nc1ccccc1F,-0.3,-0.6
COc1cc(C2C3=C(Nc4nc(N)[nH]c(=O)c42)c2ccccc2C3=O)ccc1O (stereo not given),5.64*,2.72
CC(C)(CO)NCc1cc(Br)ccc1OCc1ccccc1,-0.65,0.31
C=CCOc1ccc(-c2nc3c(c(=O)[nH]2)Cc2cc(Br)ccc2O3)cc1,0.4,-1.78
Cc1csc(NC(=O)CSc2nnc(-c3cc4ccccc4o3)n2-c2ccccc2)n1,1.31,.
c1cc(CNc2ccc3c(c2)OCO3)ccn1,0.91,0.08
Cc1nc(N2CCC(C(=O)O)CC2)c2c(C)c(C)sc2n1,4.79*,.
CN(CC1CCCO1)S(=O)(=O)c1ccc(C(=O)Nc2sc3c(c2C(N)=O)CCC3)cc1 (stereo not given),7.58*,.
Cc1ccc(C)c(N2CCN(S(=O)(=O)c3cc(-c4csc(C)n4)ccc3C)CC2)c1,0.83,.
COc1cc(C2Nc3cccc4cccc(c34)N2)ccc1O,7.27*,0.77
N#CC1=C2N=C(N)c3ccccc3N2C2=C(C(=O)CCC2)C1c1ccccc1F (stereo not given),-5.18,17.9*
Fc1ccccc1-c1nc(-c2ccccn2)no1,.,-1.2
CCCCN(C)CCNS(=O)(=O)c1cc(Br)cc2c1N(C(=O)CC)CC2,.,0.85
O=C(Nc1cnc2ccccn2c1=O)N1CCN(c2ccccc2)CC1,2.26,-1.87
COc1ccc(NS(=O)(=O)c2ccc(NS(=O)(=O)c3ccc(Cl)cc3)cc2)cc1,-0.37,0.47
O=C(Nc1nn2c(-c3ccco3)nnc2s1)c1ccco1,22.5*,-1.13
Cc1ccc2nc(SCCc3ccccc3)[nH]c2c1,0.54,-2.44
COc1ccc(OCc2nn3cnnc3s2)cc1,-2.14,-0.82
COCCCN1C(=O)c2[nH]nc(-c3ccccc3O)c2C1c1cccc(OCc2ccccc2)c1 (stereo not given),0.8,1.64
COC(=O)c1ccc(-c2cc(C(=O)O)c3c(-c4ccc(Cl)cc4)[nH]nc3n2)cc1,2.49,.
Cc1cc2nc(CSc3ccc(N)cc3)c(=O)[nH]c2cc1C,18.9*,.
Cc1ccc2c(=O)c(C(=O)c3ccc(F)cc3)c[nH]c2n1,-1.97,.
COc1cccc(C2CC(=O)N3CN(Cc4ccco4)CSC3=C2C#N)c1 (stereo not given),-0.78,15.2*
O=C1CC(c2ccco2)CC2=C1C(c1ccccc1)C1=C(N2)c2ccccc2C1=O (stereo not given),0.01,12.3*
SMILES,TAR Tat displ,CDC25B-CDK2 inh
Cc1[nH]c2ccc(-c3nnc(SC(C)C(=O)Nc4ccc5c(c4)OCCO5)o3)cc2c1C (stereo not given),-2.13,0.43
Oc1ccc(Cl)cc1C=Nc1ccc2cn[nH]c2c1,.,9.07*
CS(=O)(=O)N1CCN(c2ccc(NC(=O)CN3C(=O)c4ccccc4S3(=O)=O)cc2)CC1,0.69,1.17
Cc1ccc(COC(=O)c2[nH]c3c(c2C)C(=O)CC(c2ccco2)C3)cc1 (stereo not given),-1.76,-0.09
CCOC(=O)N1CCN(C(=O)c2cc3c(=O)n(C)c4ccccc4c3s2)CC1,0.01,-0.71
CCOC(=O)N1CCc2c(sc3c2C(=O)NC(c2ccc(OC)cc2)N3)C1 (stereo not given),-2.76,16.1*
CC(C(=O)c1ccccc1)n1nnc2sc3c(c2c1=O)CCCC3 (stereo not given),0.65,0.75
O=C(Nc1ccc(F)cc1F)c1nc(-c2ccncc2)no1,2.83,.
O=C1c2ccccc2-c2c1cccc2C(=O)N1CCOCC1,-0.31,17.4*
COc1ccccc1C1CC(=O)N2CN(Cc3ccco3)CSC2=C1C#N (stereo not given),-0.77,2.43
CCCCCCn1c(=O)c2c(nc(CN(CC)CC)n2C)n(C)c1=O,0.03,-0.55
CSc1ccc(C2CC(=O)N3CN(Cc4ccco4)CSC3=C2C#N)cc1 (stereo not given),0.97,1.96
COc1cc(-c2nc(-c3ccccc3)c(-c3cccs3)[nH]2)cc(OC)c1O,.,0.89
CN(C(=O)CCc1nnc2ccc(NCc3ccco3)nn12)c1ccc(F)cc1,1.22,.
